Legend:
Assay in all cases: DAPPL (digital affinity profiling via proximity ligation, sequencing); 10 mM Tris-HCl pH 7.5, 50 mM NaCl, 1 mM DTT, 4% glycerol, room temperature, 30 min; GST-TFs on glutathione beads, 16-mer random dsDNA library, 0.1% formaldehyde crosslink after washing; high values mean tight binding
Details in all cases: protein: recombinant; tags: N-terminal GST; dsDNA, one strand shown
FEV = molecular target: T1, FEV (Homo sapiens, UniProt Q99581 1-238)
T1 sequence: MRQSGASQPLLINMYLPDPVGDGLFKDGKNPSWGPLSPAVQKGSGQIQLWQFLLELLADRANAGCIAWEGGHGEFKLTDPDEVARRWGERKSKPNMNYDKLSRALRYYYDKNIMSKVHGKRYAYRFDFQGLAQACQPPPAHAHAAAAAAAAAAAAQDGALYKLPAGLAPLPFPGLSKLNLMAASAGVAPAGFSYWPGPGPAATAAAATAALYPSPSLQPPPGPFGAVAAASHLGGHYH
Summary of the method: (§1)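 Yeast served to express human transcription factors as GST fusions, which were then captured on glutathione beads and labelled with DNA barcodes. Pooled with a tag-only sample, they were incubated with 200 nmole of a 16-mer random double-stranded DNA library for 30 min at room temperature in Tris/NaCl/DTT/glycerol buffer, washed, crosslinked with 0.1% formaldehyde, ligated by proximity, amplified by PCR and sequenced. Dividing each hexamer's read frequency for a factor by its frequency for the tag-only sample gives the binding signal.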

ETV5 = ETV5 (Homo sapiens, UniProt P41161 1-510)
Summary of the method: as §1

SPIC = molecular target: T2, SPIC (Homo sapiens, UniProt Q8N5J4 1-248)
T2 sequence: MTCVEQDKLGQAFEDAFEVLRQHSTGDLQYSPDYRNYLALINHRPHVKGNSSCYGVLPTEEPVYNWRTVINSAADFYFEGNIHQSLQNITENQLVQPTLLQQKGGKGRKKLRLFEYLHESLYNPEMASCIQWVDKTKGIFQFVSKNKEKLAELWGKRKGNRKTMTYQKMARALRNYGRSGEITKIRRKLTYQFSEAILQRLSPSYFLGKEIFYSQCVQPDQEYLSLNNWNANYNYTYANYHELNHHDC
Summary of the method: as §1

ELF4 = ELF4 (Homo sapiens, UniProt Q99607 1-663)
Summary of the method: as §1

ELK4 = molecular target: T3, ELK4 (Homo sapiens, UniProt P28324-2 1-405)
T3 sequence: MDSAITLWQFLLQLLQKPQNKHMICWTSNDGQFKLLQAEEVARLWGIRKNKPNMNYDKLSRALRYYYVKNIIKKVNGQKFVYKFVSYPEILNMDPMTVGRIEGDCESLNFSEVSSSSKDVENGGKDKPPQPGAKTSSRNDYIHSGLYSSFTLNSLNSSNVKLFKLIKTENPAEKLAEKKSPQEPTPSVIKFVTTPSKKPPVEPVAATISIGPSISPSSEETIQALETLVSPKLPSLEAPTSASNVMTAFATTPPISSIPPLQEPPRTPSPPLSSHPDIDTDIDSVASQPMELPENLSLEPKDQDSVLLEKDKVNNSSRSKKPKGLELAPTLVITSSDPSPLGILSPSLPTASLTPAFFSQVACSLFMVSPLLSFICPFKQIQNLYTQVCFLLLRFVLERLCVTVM
Summary of the method: as §1

ETV2 = molecular target: T4, ETV2 (Homo sapiens, UniProt O00321 1-342)
T4 sequence: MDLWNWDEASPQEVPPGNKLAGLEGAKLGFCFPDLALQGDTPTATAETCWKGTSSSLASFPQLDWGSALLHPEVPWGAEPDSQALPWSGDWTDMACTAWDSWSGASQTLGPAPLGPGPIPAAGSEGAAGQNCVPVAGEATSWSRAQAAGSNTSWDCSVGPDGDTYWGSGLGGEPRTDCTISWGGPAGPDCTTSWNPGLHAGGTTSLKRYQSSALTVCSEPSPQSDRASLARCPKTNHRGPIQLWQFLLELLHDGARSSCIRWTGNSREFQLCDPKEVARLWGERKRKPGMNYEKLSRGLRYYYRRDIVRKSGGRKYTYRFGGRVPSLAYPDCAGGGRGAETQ
Summary of the method: as §1

ELF3 = molecular target: T5, ELF3 (Homo sapiens, UniProt P78545 1-371)
T5 sequence: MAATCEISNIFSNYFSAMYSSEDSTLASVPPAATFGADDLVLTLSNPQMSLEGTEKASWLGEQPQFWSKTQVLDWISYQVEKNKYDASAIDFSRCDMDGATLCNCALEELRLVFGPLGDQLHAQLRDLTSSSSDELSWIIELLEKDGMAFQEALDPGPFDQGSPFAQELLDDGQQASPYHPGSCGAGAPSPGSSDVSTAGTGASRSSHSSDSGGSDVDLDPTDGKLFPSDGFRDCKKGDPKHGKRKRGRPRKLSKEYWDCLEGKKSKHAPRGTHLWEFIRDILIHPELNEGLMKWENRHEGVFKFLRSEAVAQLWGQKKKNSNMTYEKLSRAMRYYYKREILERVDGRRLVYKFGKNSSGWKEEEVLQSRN
Summary of the method: as §1

ERF = molecular target: T6, ERF (Homo sapiens, UniProt P50548 1-548)
T6 sequence: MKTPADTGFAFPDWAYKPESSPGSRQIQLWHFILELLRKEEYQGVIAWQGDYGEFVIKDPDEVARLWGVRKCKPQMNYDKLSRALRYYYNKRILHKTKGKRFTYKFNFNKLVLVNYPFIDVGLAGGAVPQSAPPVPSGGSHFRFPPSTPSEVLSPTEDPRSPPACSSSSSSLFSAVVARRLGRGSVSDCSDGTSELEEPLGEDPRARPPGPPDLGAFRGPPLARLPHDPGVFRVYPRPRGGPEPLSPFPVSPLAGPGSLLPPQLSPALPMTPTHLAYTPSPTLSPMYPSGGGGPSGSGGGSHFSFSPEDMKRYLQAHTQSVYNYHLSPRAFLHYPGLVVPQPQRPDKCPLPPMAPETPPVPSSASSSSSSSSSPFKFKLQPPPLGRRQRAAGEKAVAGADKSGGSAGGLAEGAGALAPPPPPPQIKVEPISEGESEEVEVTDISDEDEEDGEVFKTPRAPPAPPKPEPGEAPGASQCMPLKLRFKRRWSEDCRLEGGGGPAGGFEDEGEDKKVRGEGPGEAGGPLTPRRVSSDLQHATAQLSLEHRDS
Summary of the method: as §1

ETV3L = molecular target: T7, ETV3L (Homo sapiens, UniProt Q6ZN32 1-361)
T7 sequence: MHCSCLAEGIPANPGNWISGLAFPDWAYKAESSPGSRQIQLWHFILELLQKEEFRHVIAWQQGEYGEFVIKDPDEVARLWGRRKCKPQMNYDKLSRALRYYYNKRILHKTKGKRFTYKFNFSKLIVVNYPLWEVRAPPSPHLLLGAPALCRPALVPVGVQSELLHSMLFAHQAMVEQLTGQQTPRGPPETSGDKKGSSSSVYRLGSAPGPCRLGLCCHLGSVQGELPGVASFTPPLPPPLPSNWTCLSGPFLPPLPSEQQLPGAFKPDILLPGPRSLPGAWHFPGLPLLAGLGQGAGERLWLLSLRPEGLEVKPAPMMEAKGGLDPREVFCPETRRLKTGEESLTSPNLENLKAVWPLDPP
Summary of the method: as §1

ETS2 = molecular target: T8, ETS2 (Homo sapiens, UniProt P15036 1-469)
T8 sequence: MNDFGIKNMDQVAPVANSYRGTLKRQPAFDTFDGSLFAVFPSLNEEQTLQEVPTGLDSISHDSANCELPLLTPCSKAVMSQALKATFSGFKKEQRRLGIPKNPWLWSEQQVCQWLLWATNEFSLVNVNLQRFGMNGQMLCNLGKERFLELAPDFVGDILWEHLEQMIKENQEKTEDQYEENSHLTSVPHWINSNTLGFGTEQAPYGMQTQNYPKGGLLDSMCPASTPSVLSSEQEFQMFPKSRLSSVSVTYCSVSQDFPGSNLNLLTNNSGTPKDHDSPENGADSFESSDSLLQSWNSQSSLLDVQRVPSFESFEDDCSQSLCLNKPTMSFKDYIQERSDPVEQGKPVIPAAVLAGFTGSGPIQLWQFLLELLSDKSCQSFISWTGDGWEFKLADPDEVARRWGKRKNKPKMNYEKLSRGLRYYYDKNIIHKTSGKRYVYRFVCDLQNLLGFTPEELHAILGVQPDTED
Summary of the method: as §1

SPDEF = molecular target: T9, SPDEF (Homo sapiens, UniProt O95238 1-335)
T9 sequence: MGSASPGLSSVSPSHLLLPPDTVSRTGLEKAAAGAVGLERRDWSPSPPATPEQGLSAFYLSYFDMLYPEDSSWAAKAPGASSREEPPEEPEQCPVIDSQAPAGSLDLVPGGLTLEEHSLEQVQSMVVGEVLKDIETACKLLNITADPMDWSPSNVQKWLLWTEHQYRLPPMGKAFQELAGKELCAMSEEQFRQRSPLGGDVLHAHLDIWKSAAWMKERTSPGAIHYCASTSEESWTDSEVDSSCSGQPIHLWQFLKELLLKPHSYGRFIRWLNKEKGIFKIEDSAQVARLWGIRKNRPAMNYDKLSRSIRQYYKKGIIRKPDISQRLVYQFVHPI
Summary of the method: as §1

ETV7 = molecular target: T10, ETV7 (Homo sapiens, UniProt Q9Y603 1-341)
T10 sequence: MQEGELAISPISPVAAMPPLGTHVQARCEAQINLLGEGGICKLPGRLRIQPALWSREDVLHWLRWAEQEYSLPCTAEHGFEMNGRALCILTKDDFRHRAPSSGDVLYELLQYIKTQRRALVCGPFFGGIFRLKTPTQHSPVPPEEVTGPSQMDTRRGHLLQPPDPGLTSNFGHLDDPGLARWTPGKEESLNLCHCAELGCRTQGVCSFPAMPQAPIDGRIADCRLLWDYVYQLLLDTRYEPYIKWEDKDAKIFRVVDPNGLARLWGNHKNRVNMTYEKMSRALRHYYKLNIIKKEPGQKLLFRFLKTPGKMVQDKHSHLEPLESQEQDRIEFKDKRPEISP
Summary of the method: as §1

ELF5 = molecular target: T11, ELF5 (Homo sapiens, UniProt Q9UKW6-2 1-255)
T11 sequence: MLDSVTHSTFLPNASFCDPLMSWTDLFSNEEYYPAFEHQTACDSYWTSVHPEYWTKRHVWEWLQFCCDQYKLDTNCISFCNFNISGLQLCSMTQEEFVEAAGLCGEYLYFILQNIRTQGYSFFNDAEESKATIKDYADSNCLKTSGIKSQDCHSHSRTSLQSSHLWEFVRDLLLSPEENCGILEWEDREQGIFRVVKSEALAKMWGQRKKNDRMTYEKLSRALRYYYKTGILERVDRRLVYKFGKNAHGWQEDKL
Summary of the method: as §1

ETV3 = molecular target: T12, ETV3 (Homo sapiens, UniProt P41162-2 1-143)
T12 sequence: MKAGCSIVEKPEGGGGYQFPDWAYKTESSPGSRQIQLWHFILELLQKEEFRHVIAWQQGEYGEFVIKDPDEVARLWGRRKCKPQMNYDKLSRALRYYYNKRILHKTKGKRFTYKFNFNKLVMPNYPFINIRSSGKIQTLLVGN
Summary of the method: as §1

ETV6 = ETV6 (Homo sapiens, UniProt P41212 1-452)
Summary of the method: as §1

ETV1 = ETV1 (Homo sapiens, UniProt P50549 1-477)
Summary of the method: as §1

Chain of ELF4 (Q99607 whole entry): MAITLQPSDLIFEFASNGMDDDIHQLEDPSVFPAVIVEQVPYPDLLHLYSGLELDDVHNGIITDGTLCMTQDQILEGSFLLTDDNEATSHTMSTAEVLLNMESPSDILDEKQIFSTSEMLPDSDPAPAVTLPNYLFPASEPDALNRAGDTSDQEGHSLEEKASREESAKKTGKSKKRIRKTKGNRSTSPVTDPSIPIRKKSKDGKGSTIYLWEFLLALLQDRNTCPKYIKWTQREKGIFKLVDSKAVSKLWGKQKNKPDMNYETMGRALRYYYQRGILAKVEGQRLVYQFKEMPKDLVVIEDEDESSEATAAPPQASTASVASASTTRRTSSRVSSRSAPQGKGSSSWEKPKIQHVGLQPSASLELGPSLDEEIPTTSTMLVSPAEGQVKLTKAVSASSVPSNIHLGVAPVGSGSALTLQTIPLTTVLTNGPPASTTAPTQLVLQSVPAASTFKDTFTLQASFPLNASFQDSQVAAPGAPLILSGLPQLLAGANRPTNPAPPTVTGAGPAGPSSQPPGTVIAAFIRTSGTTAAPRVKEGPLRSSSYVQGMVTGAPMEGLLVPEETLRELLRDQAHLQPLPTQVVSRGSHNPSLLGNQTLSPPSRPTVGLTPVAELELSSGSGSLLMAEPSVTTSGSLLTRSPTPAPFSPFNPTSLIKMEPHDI
Chain of ETV6 (P41212 whole entry): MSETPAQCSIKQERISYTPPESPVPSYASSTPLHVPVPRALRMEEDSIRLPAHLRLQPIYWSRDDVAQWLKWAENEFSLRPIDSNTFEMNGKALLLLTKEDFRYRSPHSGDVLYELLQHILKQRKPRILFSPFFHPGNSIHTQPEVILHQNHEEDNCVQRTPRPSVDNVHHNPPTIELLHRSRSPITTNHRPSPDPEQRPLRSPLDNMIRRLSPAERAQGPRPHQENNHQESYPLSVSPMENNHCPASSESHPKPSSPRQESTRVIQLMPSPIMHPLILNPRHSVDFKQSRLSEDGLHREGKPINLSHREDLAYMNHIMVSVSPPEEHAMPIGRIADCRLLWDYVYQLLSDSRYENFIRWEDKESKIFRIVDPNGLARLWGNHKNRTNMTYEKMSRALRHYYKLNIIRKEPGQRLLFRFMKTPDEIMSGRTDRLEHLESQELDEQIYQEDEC
Chain of ETV5 (P41161 whole entry): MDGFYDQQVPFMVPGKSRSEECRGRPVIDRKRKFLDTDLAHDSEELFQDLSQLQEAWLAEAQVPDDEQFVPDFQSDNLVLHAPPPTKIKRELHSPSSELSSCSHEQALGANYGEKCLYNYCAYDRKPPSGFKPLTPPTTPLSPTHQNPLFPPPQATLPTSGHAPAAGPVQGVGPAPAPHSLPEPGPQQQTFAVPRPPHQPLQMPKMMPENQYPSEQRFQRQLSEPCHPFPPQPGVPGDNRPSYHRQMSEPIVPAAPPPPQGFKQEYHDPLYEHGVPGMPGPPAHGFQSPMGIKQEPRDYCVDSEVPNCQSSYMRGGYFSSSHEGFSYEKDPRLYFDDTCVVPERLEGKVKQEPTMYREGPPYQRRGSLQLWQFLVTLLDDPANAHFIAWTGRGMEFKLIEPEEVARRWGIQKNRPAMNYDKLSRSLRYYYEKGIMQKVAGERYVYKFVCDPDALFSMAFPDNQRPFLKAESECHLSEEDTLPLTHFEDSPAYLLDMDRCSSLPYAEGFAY
Chain of ETV1 (P50549 whole entry): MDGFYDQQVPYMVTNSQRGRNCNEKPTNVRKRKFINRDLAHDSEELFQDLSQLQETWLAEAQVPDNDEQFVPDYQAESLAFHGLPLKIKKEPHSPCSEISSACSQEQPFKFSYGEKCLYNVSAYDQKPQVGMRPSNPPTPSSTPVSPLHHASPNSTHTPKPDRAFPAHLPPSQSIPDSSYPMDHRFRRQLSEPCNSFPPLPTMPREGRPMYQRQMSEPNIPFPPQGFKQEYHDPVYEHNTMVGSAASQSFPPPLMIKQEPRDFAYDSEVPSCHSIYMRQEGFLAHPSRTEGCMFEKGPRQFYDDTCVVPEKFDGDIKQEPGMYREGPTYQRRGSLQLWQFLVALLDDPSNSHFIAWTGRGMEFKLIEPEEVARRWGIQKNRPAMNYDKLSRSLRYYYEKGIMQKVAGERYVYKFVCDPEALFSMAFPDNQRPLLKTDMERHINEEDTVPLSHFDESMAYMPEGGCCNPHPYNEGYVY

Row | Sequence | binding signal (FEV) | binding signal (ETV5) | binding signal (SPIC) | binding signal (ELF4) | binding signal (ELK4) | binding signal (ETV2) | binding signal (ELF3) | binding signal (ERF) | binding signal (ETV3L) | binding signal (ETS2) | binding signal (SPDEF) | binding signal (ETV7) | binding signal (ELF5) | binding signal (ETV3) | binding signal (ETV6) | binding signal (ETV1)
1 | CTGCAG | 1.1 fold enrichment (6-mer frequency, TF over GST control) | 1.11 fold enrichment (6-mer frequency, TF over GST control) | 1.37 fold enrichment (6-mer frequency, TF over GST control) | 1.17 fold enrichment (6-mer frequency, TF over GST control) | 1.26 fold enrichment (6-mer frequency, TF over GST control) | 1.3 fold enrichment (6-mer frequency, TF over GST control) | 1.02 fold enrichment (6-mer frequency, TF over GST control) | 1.07 fold enrichment (6-mer frequency, TF over GST control) | 1.18 fold enrichment (6-mer frequency, TF over GST control) | 1.18 fold enrichment (6-mer frequency, TF over GST control) | 1.1 fold enrichment (6-mer frequency, TF over GST control) | 1.13 fold enrichment (6-mer frequency, TF over GST control) | 1.09 fold enrichment (6-mer frequency, TF over GST control) | 1.07 fold enrichment (6-mer frequency, TF over GST control) | 1.11 fold enrichment (6-mer frequency, TF over GST control) | –
2 | AACGCC | 1.11 fold enrichment (6-mer frequency, TF over GST control) | 1.07 fold enrichment (6-mer frequency, TF over GST control) | 1.03 fold enrichment (6-mer frequency, TF over GST control) | 1.15 fold enrichment (6-mer frequency, TF over GST control) | 1.2 fold enrichment (6-mer frequency, TF over GST control) | 1.08 fold enrichment (6-mer frequency, TF over GST control) | 1.08 fold enrichment (6-mer frequency, TF over GST control) | 1 fold enrichment (6-mer frequency, TF over GST control) | 1.11 fold enrichment (6-mer frequency, TF over GST control) | 1.06 fold enrichment (6-mer frequency, TF over GST control) | – | – | 1.01 fold enrichment (6-mer frequency, TF over GST control) | 1.06 fold enrichment (6-mer frequency, TF over GST control) | 1.19 fold enrichment (6-mer frequency, TF over GST control) | 1.1 fold enrichment (6-mer frequency, TF over GST control)
3 | TGTGAC | 1.14 fold enrichment (6-mer frequency, TF over GST control) | 1.15 fold enrichment (6-mer frequency, TF over GST control) | 1.14 fold enrichment (6-mer frequency, TF over GST control) | 1.19 fold enrichment (6-mer frequency, TF over GST control) | 1.2 fold enrichment (6-mer frequency, TF over GST control) | 1.09 fold enrichment (6-mer frequency, TF over GST control) | 1.16 fold enrichment (6-mer frequency, TF over GST control) | – | 1.22 fold enrichment (6-mer frequency, TF over GST control) | 1.14 fold enrichment (6-mer frequency, TF over GST control) | 1.2 fold enrichment (6-mer frequency, TF over GST control) | 1.12 fold enrichment (6-mer frequency, TF over GST control) | 1.1 fold enrichment (6-mer frequency, TF over GST control) | 1.17 fold enrichment (6-mer frequency, TF over GST control) | 1.07 fold enrichment (6-mer frequency, TF over GST control) | 1.04 fold enrichment (6-mer frequency, TF over GST control)

Source: PMC7862700, “An all-to-all approach to the identification of sequence-specific readers for epigenetic DNA modifications on cytosine”
